About 83,000 compounds went through this panel and 20% of them were active in at least one assay; those are over-represented in the sample as a whole.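 Each cell line was grown in a 96-well plate and treated with one concentration of compound for 48 hours. Values below 10 were considered active.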 Unmarked numbers belong to inactive results. The source made the active and inactive calls.
What follows are molecules tested on CAKI-1 renal (assay: NCI-60 one-dose screen, 48 h (100 = growth as untreated, 0 = no growth, -100 = all killed)). Details: 10 µM unless noted.

Row | SMILES | growth
1 | C=C(C)[C@@H]1CC[C@]2(C(N)=O)CC[C@]3(C)[C@H](CC[C@@H]4[C@@]5(C)CC[C@H](O)C(C)(C)[C@@H]5CC[C@]43C)[C@@H]12 | -64.3% [100 µM] (active)
2 | CCN1CCN(CC(=O)Nc2nc3ccc(NCc4ccc(Cl)cc4)cc3s2)CC1 | 68.3%
3 | COc1cc(C)cc2oc3oc(=O)c(C(=O)c4cc5cc(Br)ccc5o4)cc3c(=O)c12 | 91.8%
4 | O=S(=O)(NCCCNc1nccc(-c2c(-c3cccc(F)c3)nc3occn23)n1)c1cccc2ccccc12 | 20.5%
5 | CC1(C)[C@@H](NOCCCN)CC[C@]2(C)[C@H]3C(=O)C=C4[C@@H]5C[C@](C)(C(=O)O)CC[C@]5(C)CC[C@@]4(C)[C@]3(C)CC[C@@H]12 | -79.1% [100 µM] (active)
6 | O=c1[nH]c(CN2CCN(c3cccc(Cl)c3)CC2)nc2cc(Cl)ccc12 | 99.4%
7 | COc1cc2c(O)n(CCCN3CCOCC3)c3c4cnc5cccc(c(=O)c3c2cc1OC)c54 | 30%
8 | CCOC(=O)c1sc2nc(-c3cc(OC)c(OC)c(OC)c3)nc(N3CCOCC3)c2c1C | 31.6%
9 | Cc1cc(C)c(S(=O)(=O)/N=c2/n(-c3ccccc3)nc3n2CCN3C2=NCCN2)c(C)c1 | 74.4%
10 | Cc1ccc(S(=O)(=O)N/N=C2\CC3CCC2(C)C3(C)C)cc1 (centres undefined) | 78.5%
11 | N#C/C(C(=O)c1ccccc1)=C1/C(=O)Nc2ccccc21 | 78.8%
12 | CCc1ccc(C2=C/C(=C/c3ccccc3)C(=O)N2CCc2ccc(S(N)(=O)=O)cc2)cc1 | 67.8%
13 | CC(C)C1=NOC(=O)C1=Cc1cn(-c2ccco2)nc1-c1ccccc1 | 73.8%
14 | COc1cc(Cl)cc(-c2nn(C(=O)NS(=O)(=O)c3ccccc3)cc2-c2ccncc2)c1 | 80.9%
15 | C=C(C)[C@@H]1CC[C@]2(COCCC#N)CC[C@]3(C)[C@H](CC[C@@H]4[C@@](C)(CCCNCCC#N)[C@H](C(=C)C)CC[C@]43C)[C@@H]12 | 27% [100 µM]
16 | COc1ccc(N(c2nc(-c3ccc([N+](=O)[O-])cc3)cs2)C(C)C)cc1 | 62.6%
17 | NS(=O)(=O)c1ccc(CCN2C(=O)/C(=C\c3ccccc3)C=C2c2ccc(Cl)cc2)cc1 | 65.1%

Row | SMILES | growth
18 | O=C1C(Cl)=C(Nc2ccc3cn[nH]c3c2)C(=O)c2ccccc21 | -94.4% (active)
19 | CC(C)c1ccc(C(=O)Nc2sc3c(c2C#N)CCC(=O)C3)cc1 | -44.3% (active)
20 | Cc1ccc2c(c1)/C(=N\N=C/c1cn(C(C)C)c3ccccc13)C(=O)N2 | 64.4%
21 | O=C(C[n+]1ccn(CC(OCc2ccc(Cl)cc2Cl)c2ccc(Cl)cc2Cl)c1)c1ccc(F)cc1 (centres undefined) | 79.7%
22 | CCOc1cccc2c(NC(C)CCCN(CC)CC)c(C)cnc12 (centres undefined) | 103%
23 | O=C(Nc1cccc2ccccc12)c1cc2ccccc2cc1O | -40% (active)
24 | Cc1cc(C)nc(SCC(=O)Nc2cccc(N=Cc3ccccc3O)c2)n1 | 81.4%
25 | CSc1nc2c(c(=O)n1C)C1(C(=O)N(Cc3ccccc3)c3ccccc31)c1c(nc(SC)n(C)c1=O)N2 | 103%
26 | O=C1COCCN1c1ccc(NCc2cn(Cc3ccc(F)cc3)c3ccccc23)cc1 | -37.8% (active)
27 | CCN(CCO)CCC(=O)c1ccc([N+](=O)[O-])cc1 | 102%
28 | O=C(Nc1cccc(C2=NCCN2)c1)c1cccc(C(=O)Nc2cccc(C3=NCCN3)c2)c1 | 92.6%
29 | CC(C)[C@H]1CCC2=C3CC[C@]45OC(=O)[C@@]6(CCC(C)(C)C[C@H]64)CC[C@@]5(C)[C@]3(C)CC[C@@]21C | 53.7% [100 µM]
30 | COc1ccc(/C=C2\N=C(Nc3ccccc3)N(NC(=O)c3ccccn3)C2=O)cc1 | 87.5%
31 | Nc1nnc(CSc2nnc3n(Cc4ccccc4)c(=O)c4c5c(sc4n23)CCCC5)s1 | 10%
32 | O=C(NCCCNC(=O)OCc1ccc2c(Br)cc(Br)c(O)c2n1)OCc1ccc2c(Br)cc(Br)c(O)c2n1 | -92% (active)
33 | CCn1cc(-c2[nH]c(=S)ncc2-c2ccc(Cl)cc2)c(-c2ccc(Br)cc2)n1 | 98.5%
34 | Cc1cccc(C[C@H](NC(=O)Nc2ccc(Cl)cc2F)C(=O)N[C@@H]2C(=O)N3C[C@H](O)C[C@H]3C(=O)N3CCCC[C@H]3C(=O)N[C@@H](C)C(=O)N3C[C@H](C)C[C@H]3C(=O)O[C@H]2C)c1 | 8.12% (active)

Source: PubChem BioAssay (NCI)
